# Results published in PubChem BioAssay AID720610 (Broad Institute, 2013).
# Inconclusive results are not listed. Activity calls are given as the source filed them.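 The calls were made as follows: active = compounds whose fitted half-maximal signal loss occurs at or below twice the top dose at every exposure time; inconclusive = exposure times disagree on the call; inactive = the rest.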
# Test: HeLa cell viability by resazurin reduction, late-stage follow-up, mechanism study for HRAS target identification, Alamar Blue fluorescence, 8-48 h, dry powder (AID 720610)
row,Structure (SMILES),outcome
1,CCC(=O)N(c1ccc(OC)c(Cl)c1)C(C(=O)NCCc1ccccc1)c1cccs1 (configuration not stated),inactive
2,Cc1onc(C(=O)N2CCN(C(c3ccncc3)c3ccncc3)CC2)c1[N+](=O)[O-],inactive
